The nature of test [1]: compounds binding Alexa647 anti-His antibody – biochemical, small-molecule microarray, 635 nm fluorescence, artefact control for SMM control protein annotation, primary screen (AID 1128).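 Note: score merges feature fluorescence with signal-to-noise for each printed compound spot.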 The note with it: higher = more signal.
For test [2], the system named is Human papillomavirus type 1a E7 protein (residues 1-88). Briefly: HPV1a E7 small-molecule binders, primary screen, biochemical, small-molecule microarray, residues 1-88, 635 nm (AID 1129). The note with it: small-molecule microarray binding, fluorescence 635 nm; higher = more signal.
The target of test [3] is Focal adhesion kinase 1 (Homo sapiens) (UniProt Q05397). Briefly: PTK2 protein binding on printed compound slides – biochemical, small-molecule microarray, 635/667 nm fluorescence, BSA, DTT, primary screen (AID 1130).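 Note: composite of spot emission at 667 nm and signal to noise over triplicate slides.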 The note with it: 635 nm fluorescence, higher = more signal.
Test [4] has as its system Fibrinogen (Alexa647-labelled). In words: Alexa647-fibrinogen binding to printed small molecules – biochemical, small-molecule microarray, 635/667 nm fluorescence, artefact control for SMM control-protein annotation, profiling panel (AID 1131).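 Note: z-score merges 667 nm fluorescence with per-spot signal-to-noise over triplicate slides.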 The settings on record: fibrinogen-A647 binding fluorescence, higher = more signal.
Test [5] concerns the target Follistatin (Homo sapiens) (UniProt P19883). Briefly: FST protein binding to printed compounds – biochemical, small-molecule microarray, 635/667 nm fluorescence, primary screen (AID 1132). The note with it: 635 nm fluorescence, higher = more signal.
The target in test [6] is Fibroblast growth factor 2 (Homo sapiens) (UniProt P09038). Briefly: basic fibroblast growth factor binding to printed compounds – biochemical, small-molecule microarray, 635/667 nm fluorescence, primary screen (AID 1133). The note with it: FGF2, fluorescence 635/667, higher = more signal.
Test [7] in a line: JC-1 mitochondrial potential readout, lung cancer cells – cell-based, A549, JC-1 fluorescence, basal, 24 h, 100 nL, profiling panel (AID 1138).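 Note: A549 lung adenocarcinoma cells under basal conditions with no added stimulus; test concentration not given here.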 The settings on record: higher = more signal.
Test [8] concerns Lefty1. Briefly: Lefty1 protein binding to printed compounds – biochemical, small-molecule microarray, 635/667 nm fluorescence, primary screen (AID 1139). The settings on record: fluorescence 635/667, higher = more signal.
For test [9], the system named is wheat germ agglutinin (Triticum aestivum), Alexa647-labelled. Briefly: Alexa647-WGA lectin binding to printed small molecules – biochemical, small-molecule microarray, 635/667 nm fluorescence, artefact control for SMM control-protein annotation, profiling panel (AID 1140).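 Note: score merges 667 nm feature emission with signal to noise over triplicate slides.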 The settings on record: WGA-A647 binding, 635 nm fluorescence, higher = more signal.
Test [10] concerns the target Luciferin 4-monooxygenase (Photinus pyralis) (UniProt P08659). Briefly: inhibition of purified Photinus pyralis luciferase – biochemical, luminescence, purified enzyme, 2006 set, primary screen (AID 1141).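 Note: cell-free assay with purified firefly luciferase at 100 ng per well in PBS; test concentration not given here.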 The settings on record: purified firefly luciferase, SteadyGlo luminescence, 30 min; higher = more signal, called active from +8 up or from −8 down.
Test [11] deals with Wnt5a (protein binding on small-molecule microarray). In words: small molecules binding Wnt5a protein – biophysical, small-molecule microarray, 635/667 nm fluorescence, primary screen (AID 1142).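 Note: fluorescence read at 667 nm with signal to noise per printed feature.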 The settings on record: 635 nm fluorescence, higher = more signal.
A short description of test [12]: ATP-based viability of Huh7 replicon cells – cell-based, CellTiter-Glo luminescence, basal, 48 h, cytotoxicity control for HCV replication inhibitor project, primary screen (AID 1143).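 Note: Huh7 hepatoma cells carrying a hepatitis C replication reporter with no stimulus; test concentration not given here.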 The note with it: higher = more signal, called active from +8 up or from −8 down. For orientation: A replicon is a self-replicating genome or part of one, used to study replication in cells.

The nature of test [13]: Pseudomonas biofilm growth suppression – PAO1 strain, BacTiter-Glo luminescence, LB-PBS, primary screen (AID 1144). The settings on record: P. aeruginosa PAO1 biofilm, 12 h, higher = more signal.
A short description of test [14]: basal CRE-LacZ reporter activity in PC12 – cell-based, unstimulated, primary screen (AID 1145). The settings on record: no forskolin, luminescence, 4.5 h, higher = more signal, called active from +8 up or from −8 down.
Test [15] is described as follows: forskolin-driven CRE-LacZ activity in PC12 – cell-based, CRE-LacZ reporter, forskolin-stimulated, primary screen (AID 1146).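 Note: PC12 cells with 6xCRE LacZ reporter stimulated by forskolin 10 µM; beta-galactosidase reporter signal reflecting CREB driven transcription.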 The settings on record: luminescence, 4.5 h, higher = more signal, called active from +8 up or from −8 down.
The target of test [16] is Streptavidin (Streptomyces avidinii) (UniProt P22629). In words: compounds binding control protein streptavidin – biophysical, small-molecule microarray, 635/667 nm fluorescence, artefact control for SMM compound annotation, primary screen (AID 1147).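 Note: signal reflects streptavidin binding to arrayed compounds as a control protein.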 The settings on record: higher = more signal.
The nature of test [17]: probe aInhba binding on compound microarray – biochemical, small-molecule microarray, 635/667 nm fluorescence, primary screen (AID 1148).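 Note: score merges 667nm spot fluorescence with signal-to-noise for antibody binding to printed compounds.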 The settings on record: higher = more signal.
Test [18] deals with Torsin-1A (Homo sapiens) (UniProt O14656). In words: TOR1A wild-type binding on microarray – cell lysate, small-molecule microarray, lysate, 635/667 nm, primary screen (AID 1149). The settings on record: COS7 hTOR1A-WT lysate, 635 nm fluorescence, higher = more signal.
Test [19] has the same target. Briefly: torsin A mutant lysate binding on microarrays – cell lysate, small-molecule microarray, COS7 lysate, 635/667 nm fluorescence, primary screen (AID 1150).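 Note: score pools 667 nm emission and signal to noise measuring lysate protein binding.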 The note with it: COS7 hTOR1A mutant lysate, 635 nm fluorescence, higher = more signal.
Test [20] relates to Sonic hedgehog protein (Shh). In words: Sonic hedgehog microarray binding compounds – biochemical, small-molecule microarray, 635/667 nm fluorescence, primary screen (AID 1151).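 Note: Shh protein binding to compounds spotted on small-molecule microarray slides; score combines spot fluorescence intensity with signal-to-noise across triplicate slides.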 The settings on record: 635 nm fluorescence, higher = more signal.

Composite z-score and z-score data for four compounds are collected here from PubChem BioAssay.

The structures appear in SMILES notation. Activity calls are given as the source filed them. Unless noted, the rule behind the calls is not given here.

Chain of Luciferin 4-monooxygenase (Photinus pyralis) (P08659 whole entry, looked up): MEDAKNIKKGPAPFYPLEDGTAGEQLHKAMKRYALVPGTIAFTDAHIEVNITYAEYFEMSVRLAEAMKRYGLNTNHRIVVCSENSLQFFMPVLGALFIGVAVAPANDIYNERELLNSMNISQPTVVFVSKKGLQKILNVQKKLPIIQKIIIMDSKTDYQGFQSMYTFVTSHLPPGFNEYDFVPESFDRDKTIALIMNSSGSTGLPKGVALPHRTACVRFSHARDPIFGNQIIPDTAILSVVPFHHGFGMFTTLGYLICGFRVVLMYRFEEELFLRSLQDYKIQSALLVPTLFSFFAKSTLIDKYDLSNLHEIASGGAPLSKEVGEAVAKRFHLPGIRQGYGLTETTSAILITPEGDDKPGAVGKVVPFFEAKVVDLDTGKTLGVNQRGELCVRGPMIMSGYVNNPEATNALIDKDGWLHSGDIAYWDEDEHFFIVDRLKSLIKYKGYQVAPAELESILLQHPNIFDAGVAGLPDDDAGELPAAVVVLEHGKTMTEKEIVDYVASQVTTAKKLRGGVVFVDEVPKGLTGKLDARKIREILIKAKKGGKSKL
Chain of Focal adhesion kinase 1 (Homo sapiens) (Q05397 whole entry, looked up): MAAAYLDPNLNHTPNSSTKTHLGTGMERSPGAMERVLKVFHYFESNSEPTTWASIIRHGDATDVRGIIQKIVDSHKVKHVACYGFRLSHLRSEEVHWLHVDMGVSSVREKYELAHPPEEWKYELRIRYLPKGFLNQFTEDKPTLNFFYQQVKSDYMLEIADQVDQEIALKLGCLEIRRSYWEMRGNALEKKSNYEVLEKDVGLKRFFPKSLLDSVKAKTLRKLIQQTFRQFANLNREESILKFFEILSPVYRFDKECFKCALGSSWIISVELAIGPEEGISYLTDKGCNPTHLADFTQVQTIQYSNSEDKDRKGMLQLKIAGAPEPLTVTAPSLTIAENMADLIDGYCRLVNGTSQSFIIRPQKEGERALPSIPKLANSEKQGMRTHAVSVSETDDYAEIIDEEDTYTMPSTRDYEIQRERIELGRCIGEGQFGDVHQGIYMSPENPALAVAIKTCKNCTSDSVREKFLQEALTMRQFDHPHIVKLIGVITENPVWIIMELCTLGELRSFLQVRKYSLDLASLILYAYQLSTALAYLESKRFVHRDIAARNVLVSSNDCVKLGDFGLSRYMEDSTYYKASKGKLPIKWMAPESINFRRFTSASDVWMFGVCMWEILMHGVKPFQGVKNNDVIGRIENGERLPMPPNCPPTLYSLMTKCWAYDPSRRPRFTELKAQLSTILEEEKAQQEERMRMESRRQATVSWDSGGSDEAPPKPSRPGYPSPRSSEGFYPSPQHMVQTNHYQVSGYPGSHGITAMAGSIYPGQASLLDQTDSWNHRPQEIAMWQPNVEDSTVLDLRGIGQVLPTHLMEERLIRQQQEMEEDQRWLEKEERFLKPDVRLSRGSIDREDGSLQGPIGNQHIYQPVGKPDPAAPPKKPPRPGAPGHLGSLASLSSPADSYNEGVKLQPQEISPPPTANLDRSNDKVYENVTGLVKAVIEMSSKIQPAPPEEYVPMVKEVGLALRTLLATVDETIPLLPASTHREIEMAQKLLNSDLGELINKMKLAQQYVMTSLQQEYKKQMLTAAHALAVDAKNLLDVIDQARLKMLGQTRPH
Chain of Follistatin (Homo sapiens) (P19883 whole entry, looked up): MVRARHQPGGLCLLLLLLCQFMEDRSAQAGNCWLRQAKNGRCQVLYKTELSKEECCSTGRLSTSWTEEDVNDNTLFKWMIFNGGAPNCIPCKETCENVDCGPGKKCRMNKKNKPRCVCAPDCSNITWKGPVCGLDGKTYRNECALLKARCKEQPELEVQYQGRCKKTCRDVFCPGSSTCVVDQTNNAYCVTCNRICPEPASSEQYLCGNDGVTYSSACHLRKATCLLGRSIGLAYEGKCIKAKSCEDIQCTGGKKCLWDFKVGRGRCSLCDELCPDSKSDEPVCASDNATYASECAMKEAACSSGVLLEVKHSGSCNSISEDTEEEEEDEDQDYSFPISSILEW
Chain of Streptavidin (Streptomyces avidinii) (P22629 whole entry, looked up): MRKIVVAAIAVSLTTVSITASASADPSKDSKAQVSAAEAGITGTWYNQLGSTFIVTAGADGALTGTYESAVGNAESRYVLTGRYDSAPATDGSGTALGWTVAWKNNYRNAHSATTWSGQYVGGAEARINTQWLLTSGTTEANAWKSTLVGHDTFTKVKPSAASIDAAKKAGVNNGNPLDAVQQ
Chain of Torsin-1A (Homo sapiens) (O14656 whole entry, looked up): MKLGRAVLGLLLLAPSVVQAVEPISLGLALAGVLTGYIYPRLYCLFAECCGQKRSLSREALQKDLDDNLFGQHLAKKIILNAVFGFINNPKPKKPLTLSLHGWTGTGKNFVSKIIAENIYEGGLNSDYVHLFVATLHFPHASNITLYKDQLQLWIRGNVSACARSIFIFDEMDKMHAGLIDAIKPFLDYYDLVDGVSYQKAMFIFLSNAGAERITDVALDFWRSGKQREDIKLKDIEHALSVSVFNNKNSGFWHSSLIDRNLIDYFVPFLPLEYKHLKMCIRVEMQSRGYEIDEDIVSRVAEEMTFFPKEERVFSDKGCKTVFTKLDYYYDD
Chain of Fibroblast growth factor 2 (Homo sapiens) (P09038 whole entry, looked up): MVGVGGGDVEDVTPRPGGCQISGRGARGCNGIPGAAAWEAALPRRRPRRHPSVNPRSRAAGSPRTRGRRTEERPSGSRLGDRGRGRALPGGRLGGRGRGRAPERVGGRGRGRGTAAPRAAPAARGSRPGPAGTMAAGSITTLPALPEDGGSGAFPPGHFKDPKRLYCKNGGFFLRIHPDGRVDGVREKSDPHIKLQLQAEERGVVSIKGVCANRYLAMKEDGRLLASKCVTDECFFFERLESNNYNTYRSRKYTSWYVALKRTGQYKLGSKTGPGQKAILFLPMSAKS

As for `COC(=O)C(CC#Cc1ccc2c(c1)[C@]1(C(=O)N2)[C@H](c2ccccc2OCCO)N2[C@H](c3ccccc3)[C@H](c3ccccc3)OC(=O)[C@H]2[C@@H]1C(=O)NC[C@H](O)c1ccccc1)C(=O)OC`, the composite z-score amounted to 1.42 in [1]; 1.23 in [2]; 3.08 in test [3]; 0.427 in test [4]; 0.597 in [5]; 1.06 in test [6]. For the same compound, the composite z-score in test [8] is 0.697; in test [9], 1.14; in test [11], 0.572; in test [16] it was 0.0979; in [17] it was -0.199; in test [18] it was 0.951. In addition, the figures for the composite z-score in test [19] and in test [20] were 0.68 and 1.22, respectively. Further, the z-score is -0.789 in test [7]; -0.832 (inactive) in [10]; -3.75 (inactive) in test [12]; -1.26 (inactive) in test [13]; -0.168 (inactive) in test [14]; 0.717 (inactive) in test [15].
For the compound `OCC1CC(c2ccccc2)=NO1` (stereo not given), the composite z-score was 0.702 in test [1]; -0.0937 in [2]; -0.219 in [3]; -0.327 in test [4]; 0.5 in test [5]; 0.774 in [6]. Also, the composite z-score was -0.0193 in [8]; -0.239 in test [9]; 0.111 in [11]; 2.47 in [16]; -0.0405 in test [17]; 0.99 in test [18]. Also, the composite z-score is 0.322 in [19] and 0.0003 in test [20]. Also, the z-score in [7] is 0.875; in test [10] it was -1.4 (inactive); in test [12], 0.414 (inactive); in [13] it was -0.0165 (inactive); in test [14] it was 0.312 (inactive); in [15] it was -0.295 (inactive).
For the compound `COC(=O)[C@@]1(Cc2ccc(OC)cc2)[C@H]2c3cc(C(=O)N(C)C)n(CCO)c3C[C@H]2CN1C(=O)c1ccccc1`, the composite z-score in [1] is 0.214; in [2] it was 0.498; in test [3], 1.45; in test [4], 0.662; in [5] it was -0.603; in test [6] it was -0.545. Also, the composite z-score was -1.19 in test [8]; 0.946 in test [9]; 0.29 in test [11]; 1.61 in [16]; 0.488 in test [17]; 0.145 in [18]. Further, the composite z-score in test [19] was 1.16; in test [20], -0.544. Further, the z-score in [7] is 0.782; in [10] it was 2.04 (inactive); in [12] it was -0.0015 (inactive); in test [13] it was 0.371 (inactive); in [14], -0.182 (inactive); in test [15], 1.23 (inactive).
Turning to `CCCCCCCCCCC(O)C1C=CC2C(=O)N(C)C(=O)C2N1NC(=O)OC(C)(C)C` (stereo not given), the composite z-score was 0.179 in test [1]; 0.995 in [2]; 0.723 in test [3]; 0.907 in test [4]; -0.406 in [5]; -0.531 in [6]. The composite z-score in test [8] is -0.19; in test [9] it was 0.474; in [11] it was -0.121; in [16], 0.548; in test [17] it was 0.0198; in [18] it was -0.436. Besides, the composite z-score in test [19] was 0.0812; in [20] it was -0.813. Further, the z-score in test [7] is -1.2; in [10], -1.33 (inactive); in [12] it was -3.15 (inactive); in [13], 0.918 (inactive); in test [14] it was 0.632 (inactive); in [15] it was 0.584 (inactive).
